{"source": "PubChem BioAssay (NCATS)", "key": {"[1]": {"assay": "qHTS assay for cell viability of the p53RE-bla HCT-116 cell line (AID 743292); also: % is scaled to controls: 0 for no effect and ±100 for the full control effect; nearly all actives have a fitted effect of over 55% in size", "how_it_was_run": "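Readout: CellTiter-Glo luminescence after 30 min RT. Treatment: compounds in DMSO, 16 h, 37 C. Cells: CellSensor p53RE-bla HCT-116, 4,000/well, preincubated 5 h.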"}, "[2]": {"assay": "qHTS assay for cell viability of HEK293 cells (AID 743288); also: % is scaled to controls: 0 for no effect and ±100 for the full control effect; nearly all actives have a fitted effect of over 50% in size", "conditions": "ATP luminescence (CellTiter-Glo), 18 h; max response: stronger effect = lower value", "how_it_was_run": "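Total intracellular ATP, measured with a luciferase-coupled reagent, indicates the number of viable HEK293 cells. Exposure to test chemicals lasts 18 h at 37 C in 1,536-well format at 2,000 cells/well.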"}, "[3]": {"assay": "qHTS profiling for inhibitors of Plasmodium falciparum (3D7) proliferation (AID 743322);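 also: infected erythrocytes exposed to compound for 72 h before lysis; 100% = DMSO vehicle wells and 0% = 0.29 µM artemisinin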", "conditions": "P. falciparum 3D7 proliferation; at 28.7 µM (top of the series) unless noted", "how_it_was_run": "(§1)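 Erythrocytes infected with P. falciparum (0.3% parasitemia, 2.5% hematocrit) incubated with compounds 72 h at 37 C, 5% CO2. Lysis with saponin/Triton buffer containing SYBR Green I, overnight at room temperature in the dark; DNA fluorescence (485/535 nm) normalised to 0.29 uM artemisinin and DMSO.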"}, "[4]": {"assay": "qHTS profiling for inhibitors of Plasmodium falciparum (DD2) proliferation (AID 743323; call rule not given here)", "conditions": "lower = more inhibition; at 28.7 µM (top of the series) unless noted", "how_it_was_run": "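Parasite proliferation measured via DNA-dye fluorescence, as uninfected erythrocytes lack DNA. Cultures at 0.3% parasitemia and 2.5% hematocrit incubated 72 h with compound; signal scaled between vehicle and 0.29 uM artemisinin wells.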"}, "[5]": {"assay": "qHTS profiling for inhibitors of Plasmodium falciparum (HB3) proliferation (AID 743324)", "conditions": "Plasmodium falciparum HB3 blood-stage proliferation; at 28.7 µM (top of the series) unless noted", "how_it_was_run": "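P. falciparum HB3 grown in erythrocytes (0.3% parasitemia, 2.5% hematocrit final) with compound for 72 h at 37 C, 5% CO2. Parasite DNA detected by SYBR Green after saponin/triton lysis overnight; normalized to 0.29 uM artemisinin and DMSO.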"}, "[6]": {"assay": "qHTS profiling of the MIPE4 collection as inhibitors of Plasmodium falciparum (3D7) proliferation (AID 743344; call rule not given here)", "conditions": "P. falciparum 3D7 in erythrocytes, SYBR Green DNA fluorescence, 72 h; at 28.5 µM (top of the series)", "how_it_was_run": "as §1"}, "[7]": {"assay": "qHTS profiling of the MIPE4 collection as inhibitors of Plasmodium falciparum (DD2) proliferation (AID 743345; call rule not given here)", "conditions": "P. falciparum Dd2 in erythrocytes, SYBR Green DNA, 72 h; at 28.5 µM (top of the series)", "how_it_was_run": "as §1"}, "[8]": {"assay": "qHTS profiling of the MIPE4 collection as inhibitors of Plasmodium falciparum (DD2) proliferation (Rep 2) (AID 743346; call rule not given here)", "conditions": "P. falciparum Dd2 in erythrocytes, SYBR Green DNA, 72 h; at 28.5 µM (top of the series)", "how_it_was_run": "as §1"}, "[9]": {"assay": "qHTS profiling of the MIPE4 collection as inhibitors of Plasmodium falciparum (HB3) proliferation (AID 743347; call rule not given here)", "conditions": "P. falciparum HB3 in erythrocytes, SYBR Green DNA, 72 h; at 28.5 µM (top of the series)", "how_it_was_run": "as §1"}}, "note": "“And” between values parts separate entries of the source, which are not always exact repeats. Identical values can stand only once. Results filed as inconclusive are left out. The source made the active and inactive calls. Unless noted, calls follow the shape of the dose curve; as a rule, active = well fitted curve in the direction sought with a large enough effect; inconclusive = small, poorly fitted or top-dose-only effect, or another doubt; inactive = no such curve, though single readings can be large; an effect the other way counts as inactive or inconclusive.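 For growth, % of control in this document: plate controls were DMSO vehicle wells for no effect and artemisinin wells for full effect.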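 For remaining proliferation (% of control), lower = more inhibition in this document: 100% = DMSO vehicle wells and 0% = artemisinin-treated control wells.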", "data": [{"smiles": "O=C1CN(/N=C/c2ccc([N+](=O)[O-])o2)C(=O)N1", "values": [{"measurement": "Potency", "setting": "[1]", "result": "inactive"}]}, {"smiles": "c1ccc2sc(SSc3nc4ccccc4s3)nc2c1", "values": [{"measurement": "max response", "setting": "[2]", "result": "-16% (inactive) and 1.48% (inactive)"}, {"measurement": "Potency", "setting": "[1]", "result": "inactive"}]}, {"smiles": "C#C[C@]1(O)CC[C@H]2[C@@H]3CCc4cc(O)ccc4[C@H]3CC[C@@]21C", "values": [{"measurement": "max response", "setting": "[2]", "result": "-11.3% (inactive) and -0.854% (inactive)"}, {"measurement": "Potency", "setting": "[1]", "result": "inactive"}]}, {"smiles": "CN1[C@@H]2CC[C@H]1CC(OC(=O)C(CO)c1ccccc1)C2", "note": "(some centres not stated)", "values": [{"measurement": "max response", "setting": "[2]", "result": "-4.41% (inactive)"}, {"measurement": "Potency", "setting": "[1]", "result": "inactive"}]}, {"smiles": "Oc1ccccc1O", "values": [{"measurement": "Potency", "setting": "[1]", "result": "inactive"}]}, {"smiles": "CCCOC(=O)c1ccc(O)cc1", "values": [{"measurement": "max response", "setting": "[2]", "result": "-5.57% (inactive) and 0.165% (inactive) and 2.13% (inactive)"}, {"measurement": "Potency", "setting": "[1]", "result": "inactive"}]}, {"smiles": "S=c1[nH]c2ccccc2s1", "values": [{"measurement": "max response", "setting": "[2]", "result": "3.04% (inactive) and -5.55% (inactive)"}, {"measurement": "Potency", "setting": "[1]", "result": "inactive"}]}, {"smiles": "O=C(O)c1ccccc1Nc1cccc(C(F)(F)F)c1", "values": [{"measurement": "max response", "setting": "[2]", "result": "-8.76% (inactive)"}, {"measurement": "Potency", "setting": "[1]", "result": "inactive"}]}, {"smiles": "COc1cc(NC(C)CCCN)c2ncccc2c1", "note": "(configuration not stated)", "values": [{"measurement": "remaining parasite growth % (stronger effect = lower value)", "setting": "[3]", "result": "4.3% [at 9.63 µM]"}, {"measurement": "activity, percent of control", "setting": "[4]", "result": "2.77% [at 9.63 µM]"}, {"measurement": "remaining proliferation (% of control), lower = more inhibition", "setting": "[5]", "result": "6.48% [at 9.63 µM]"}, {"measurement": "parasite growth, % of DMSO control", "setting": "[6]", "result": 7.16, "unit": "%"}, {"measurement": "parasite growth remaining, % of DMSO control (lower = more inhibition)", "setting": "[7]", "result": 8.84, "unit": "%"}, {"measurement": "parasite growth, % of control (lower = inhibition)", "setting": "[8]", "result": 15.5, "unit": "%"}, {"measurement": "growth, % of control", "setting": "[9]", "result": 8.75, "unit": "%"}]}, {"smiles": "NCCO", "values": [{"measurement": "Potency", "setting": "[1]", "result": "inactive"}]}]}
